Holding throughout (assay): DAPPL (digital affinity profiling via proximity ligation, sequencing); 10 mM Tris-HCl pH 7.5, 50 mM NaCl, 1 mM DTT, 4% glycerol, room temperature, 30 min; GST-TFs on glutathione beads, 16-mer random dsDNA library, 0.1% formaldehyde crosslink after washing; high values mean tight binding
The target of one experiment is T1, FEV (Homo sapiens, UniProt Q99581 1-238).
T1 sequence: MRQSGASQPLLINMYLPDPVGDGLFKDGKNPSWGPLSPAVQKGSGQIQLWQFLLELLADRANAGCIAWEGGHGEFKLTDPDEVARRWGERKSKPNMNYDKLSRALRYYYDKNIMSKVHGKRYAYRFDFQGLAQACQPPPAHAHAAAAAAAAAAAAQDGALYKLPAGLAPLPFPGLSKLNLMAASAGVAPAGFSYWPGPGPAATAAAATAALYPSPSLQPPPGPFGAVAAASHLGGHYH
The conditions noted are these: protein: recombinant; tags: N-terminal GST; dsDNA, one strand shown. In a few lines: (§1)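 Human transcription factors were made in yeast as GST fusions, captured on glutathione beads and barcoded with DNA. With a tag-only sample included, the pool was incubated with 200 nmole of a random double-stranded 16-mer DNA library in Tris/NaCl/DTT/glycerol buffer at room temperature for 30 min, then crosslinked with 0.1% formaldehyde after washing, ligated by proximity, amplified and sequenced. For binding signal, each hexamer's read frequency for a factor is divided by its frequency for the tag-only sample.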

The target in another experiment is ETV5 (Homo sapiens, UniProt P41161 1-510). To be noted: protein: recombinant; tags: N-terminal GST; dsDNA, one strand shown. In a few lines: as §1
ETV5, sequence (P41161 whole entry): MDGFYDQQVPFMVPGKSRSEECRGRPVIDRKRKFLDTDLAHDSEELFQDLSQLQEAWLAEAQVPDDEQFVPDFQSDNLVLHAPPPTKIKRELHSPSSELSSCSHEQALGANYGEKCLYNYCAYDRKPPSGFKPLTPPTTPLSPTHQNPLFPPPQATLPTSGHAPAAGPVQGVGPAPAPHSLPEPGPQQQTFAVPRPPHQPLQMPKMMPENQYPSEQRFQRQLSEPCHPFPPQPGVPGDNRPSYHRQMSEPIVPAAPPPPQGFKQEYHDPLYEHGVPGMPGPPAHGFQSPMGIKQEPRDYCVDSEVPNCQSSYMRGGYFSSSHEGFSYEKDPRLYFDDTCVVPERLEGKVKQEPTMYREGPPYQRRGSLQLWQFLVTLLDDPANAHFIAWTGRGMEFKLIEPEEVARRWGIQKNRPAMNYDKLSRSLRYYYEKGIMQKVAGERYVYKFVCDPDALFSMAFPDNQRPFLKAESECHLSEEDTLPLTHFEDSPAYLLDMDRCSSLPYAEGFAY
A further experiment has as its target HSF1 (Homo sapiens, UniProt Q00613 1-529). The conditions noted are these: protein: recombinant; tags: N-terminal GST; chain copies: 3; dsDNA, one strand shown. Summed up: as §1
A further experiment addresses T2, SPIC (Homo sapiens, UniProt Q8N5J4 1-248).
T2 sequence: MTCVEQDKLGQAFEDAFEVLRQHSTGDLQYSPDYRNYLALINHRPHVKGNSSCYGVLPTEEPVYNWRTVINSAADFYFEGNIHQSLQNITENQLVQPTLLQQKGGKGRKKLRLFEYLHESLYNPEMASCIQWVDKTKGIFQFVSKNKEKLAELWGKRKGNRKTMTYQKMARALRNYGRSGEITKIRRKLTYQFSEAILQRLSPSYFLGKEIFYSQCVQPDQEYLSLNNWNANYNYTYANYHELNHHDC
To be noted: protein: recombinant; tags: N-terminal GST; dsDNA, one strand shown. In a few lines: as §1

Another experiment deals with ELF4 (Homo sapiens, UniProt Q99607 1-663). The conditions noted are these: protein: recombinant; tags: N-terminal GST; dsDNA, one strand shown. Summed up: as §1
ELF4, sequence (Q99607 whole entry): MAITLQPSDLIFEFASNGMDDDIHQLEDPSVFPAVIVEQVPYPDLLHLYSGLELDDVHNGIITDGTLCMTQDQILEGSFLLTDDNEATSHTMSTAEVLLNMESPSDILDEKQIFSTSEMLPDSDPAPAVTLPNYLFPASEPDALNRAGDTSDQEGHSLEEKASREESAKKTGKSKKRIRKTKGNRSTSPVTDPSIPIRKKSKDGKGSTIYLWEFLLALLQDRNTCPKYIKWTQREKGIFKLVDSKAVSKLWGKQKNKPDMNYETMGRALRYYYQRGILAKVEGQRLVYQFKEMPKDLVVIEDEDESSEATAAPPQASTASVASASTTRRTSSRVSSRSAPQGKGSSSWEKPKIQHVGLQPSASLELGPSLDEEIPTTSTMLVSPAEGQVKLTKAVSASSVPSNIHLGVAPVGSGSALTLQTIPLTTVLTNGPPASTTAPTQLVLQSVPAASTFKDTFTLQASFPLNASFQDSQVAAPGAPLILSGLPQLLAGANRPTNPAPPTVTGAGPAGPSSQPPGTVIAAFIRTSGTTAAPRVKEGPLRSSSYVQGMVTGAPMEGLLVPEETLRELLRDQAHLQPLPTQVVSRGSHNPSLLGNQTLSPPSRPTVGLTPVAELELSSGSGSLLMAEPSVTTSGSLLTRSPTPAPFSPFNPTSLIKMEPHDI
The target in the next experiment is T3, ELK4 (Homo sapiens, UniProt P28324-2 1-405).
T3 sequence: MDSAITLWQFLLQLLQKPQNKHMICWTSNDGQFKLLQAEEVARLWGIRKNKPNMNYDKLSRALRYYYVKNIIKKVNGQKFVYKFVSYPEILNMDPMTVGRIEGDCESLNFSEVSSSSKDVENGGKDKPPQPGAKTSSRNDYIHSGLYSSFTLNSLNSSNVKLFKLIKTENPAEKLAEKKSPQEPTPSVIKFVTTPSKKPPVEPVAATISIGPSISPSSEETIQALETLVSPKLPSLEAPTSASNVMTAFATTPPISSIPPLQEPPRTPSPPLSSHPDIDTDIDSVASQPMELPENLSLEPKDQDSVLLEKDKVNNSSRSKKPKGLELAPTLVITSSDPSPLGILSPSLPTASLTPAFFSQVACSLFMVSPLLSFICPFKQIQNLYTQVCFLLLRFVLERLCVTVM
The conditions noted are these: protein: recombinant; tags: N-terminal GST; dsDNA, one strand shown. In a few lines:
as §1

In the next experiment the target is T4, ETV2 (Homo sapiens, UniProt O00321 1-342).
T4 sequence: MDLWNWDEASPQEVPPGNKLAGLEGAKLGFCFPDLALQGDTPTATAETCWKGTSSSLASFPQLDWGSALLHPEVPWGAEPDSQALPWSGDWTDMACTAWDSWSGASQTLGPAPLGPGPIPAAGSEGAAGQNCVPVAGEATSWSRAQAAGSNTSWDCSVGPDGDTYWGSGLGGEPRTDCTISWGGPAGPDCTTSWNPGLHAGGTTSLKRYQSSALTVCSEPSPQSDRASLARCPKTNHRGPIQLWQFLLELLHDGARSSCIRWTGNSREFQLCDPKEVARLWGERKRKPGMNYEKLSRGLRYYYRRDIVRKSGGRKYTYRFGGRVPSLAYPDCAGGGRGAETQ
To be noted: protein: recombinant; tags: N-terminal GST; dsDNA, one strand shown. Summed up: as §1

The target in a further experiment is T5, ELF3 (Homo sapiens, UniProt P78545 1-371).
T5 sequence: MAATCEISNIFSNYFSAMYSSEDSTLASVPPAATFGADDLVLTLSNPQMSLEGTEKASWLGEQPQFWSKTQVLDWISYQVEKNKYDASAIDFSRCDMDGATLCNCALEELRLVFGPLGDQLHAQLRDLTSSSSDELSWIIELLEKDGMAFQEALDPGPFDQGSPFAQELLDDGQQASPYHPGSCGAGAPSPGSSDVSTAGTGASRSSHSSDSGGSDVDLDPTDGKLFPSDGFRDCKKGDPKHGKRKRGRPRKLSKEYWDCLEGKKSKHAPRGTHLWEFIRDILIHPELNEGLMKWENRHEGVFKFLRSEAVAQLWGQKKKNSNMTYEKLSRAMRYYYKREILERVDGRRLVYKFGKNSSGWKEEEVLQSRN
The conditions noted are these: protein: recombinant; tags: N-terminal GST; dsDNA, one strand shown. In a few lines:
as §1

A further experiment deals with CRX (Homo sapiens, UniProt O43186 1-299). The conditions noted are these: protein: recombinant; tags: N-terminal GST; dsDNA, one strand shown. In a few lines: as §1
CRX, sequence (O43186 whole entry): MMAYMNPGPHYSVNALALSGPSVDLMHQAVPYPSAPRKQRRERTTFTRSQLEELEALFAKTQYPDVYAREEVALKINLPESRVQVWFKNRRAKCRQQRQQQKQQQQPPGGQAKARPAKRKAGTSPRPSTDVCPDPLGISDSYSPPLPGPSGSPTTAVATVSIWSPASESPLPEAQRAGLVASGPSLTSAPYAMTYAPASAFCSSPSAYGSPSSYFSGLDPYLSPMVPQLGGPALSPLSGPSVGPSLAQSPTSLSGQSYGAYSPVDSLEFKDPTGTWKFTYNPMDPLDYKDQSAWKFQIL
The target in the next experiment is ETV1 (Homo sapiens, UniProt P50549 1-477). To be noted: protein: recombinant; tags: N-terminal GST; dsDNA, one strand shown. Summed up:
as §1

The target of a further experiment is T6, ERF (Homo sapiens, UniProt P50548 1-548).
T6 sequence: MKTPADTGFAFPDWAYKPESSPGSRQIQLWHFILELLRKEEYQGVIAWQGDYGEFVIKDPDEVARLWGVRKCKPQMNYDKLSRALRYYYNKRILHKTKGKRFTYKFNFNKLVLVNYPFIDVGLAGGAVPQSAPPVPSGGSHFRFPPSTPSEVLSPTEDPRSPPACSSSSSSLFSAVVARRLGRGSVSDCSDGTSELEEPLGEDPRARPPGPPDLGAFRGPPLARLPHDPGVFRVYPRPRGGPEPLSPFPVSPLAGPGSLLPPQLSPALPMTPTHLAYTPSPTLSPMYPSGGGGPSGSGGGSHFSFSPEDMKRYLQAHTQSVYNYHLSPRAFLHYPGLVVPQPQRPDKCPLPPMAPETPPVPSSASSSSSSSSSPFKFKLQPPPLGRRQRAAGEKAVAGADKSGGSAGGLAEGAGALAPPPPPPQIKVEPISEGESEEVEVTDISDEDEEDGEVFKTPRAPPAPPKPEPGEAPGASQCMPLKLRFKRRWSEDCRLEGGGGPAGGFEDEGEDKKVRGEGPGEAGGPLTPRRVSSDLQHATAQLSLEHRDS
To be noted: protein: recombinant; tags: N-terminal GST; dsDNA, one strand shown. Summed up: as §1

The next experiment deals with T7, ETV3L (Homo sapiens, UniProt Q6ZN32 1-361).
T7 sequence: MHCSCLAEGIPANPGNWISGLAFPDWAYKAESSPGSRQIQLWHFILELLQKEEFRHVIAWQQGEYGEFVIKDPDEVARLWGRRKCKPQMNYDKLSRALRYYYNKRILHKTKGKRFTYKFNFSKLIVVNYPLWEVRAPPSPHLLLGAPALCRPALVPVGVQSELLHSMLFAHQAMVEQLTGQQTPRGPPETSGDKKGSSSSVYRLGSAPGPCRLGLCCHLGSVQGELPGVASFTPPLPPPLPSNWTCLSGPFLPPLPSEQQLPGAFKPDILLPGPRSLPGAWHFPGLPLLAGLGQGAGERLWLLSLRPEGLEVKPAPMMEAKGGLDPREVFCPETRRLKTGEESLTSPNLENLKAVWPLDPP
To be noted: protein: recombinant; tags: N-terminal GST; dsDNA, one strand shown. In a few lines:
as §1

The target in a further experiment is T8, ETS2 (Homo sapiens, UniProt P15036 1-469).
T8 sequence: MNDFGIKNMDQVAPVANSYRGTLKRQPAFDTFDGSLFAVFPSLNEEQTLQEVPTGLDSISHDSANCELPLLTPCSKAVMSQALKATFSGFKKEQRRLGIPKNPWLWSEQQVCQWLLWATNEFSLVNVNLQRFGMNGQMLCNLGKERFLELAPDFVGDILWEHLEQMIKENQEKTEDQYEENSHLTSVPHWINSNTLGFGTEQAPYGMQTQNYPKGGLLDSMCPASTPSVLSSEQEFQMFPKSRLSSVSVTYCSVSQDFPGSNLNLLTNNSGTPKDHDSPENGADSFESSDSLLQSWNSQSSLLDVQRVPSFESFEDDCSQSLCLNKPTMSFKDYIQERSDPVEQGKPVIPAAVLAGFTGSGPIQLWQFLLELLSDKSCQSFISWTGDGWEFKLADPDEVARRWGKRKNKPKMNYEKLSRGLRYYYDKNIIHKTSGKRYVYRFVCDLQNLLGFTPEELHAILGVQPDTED
To be noted: protein: recombinant; tags: N-terminal GST; dsDNA, one strand shown. Summed up: as §1

Another experiment addresses T9, SPDEF (Homo sapiens, UniProt O95238 1-335).
T9 sequence: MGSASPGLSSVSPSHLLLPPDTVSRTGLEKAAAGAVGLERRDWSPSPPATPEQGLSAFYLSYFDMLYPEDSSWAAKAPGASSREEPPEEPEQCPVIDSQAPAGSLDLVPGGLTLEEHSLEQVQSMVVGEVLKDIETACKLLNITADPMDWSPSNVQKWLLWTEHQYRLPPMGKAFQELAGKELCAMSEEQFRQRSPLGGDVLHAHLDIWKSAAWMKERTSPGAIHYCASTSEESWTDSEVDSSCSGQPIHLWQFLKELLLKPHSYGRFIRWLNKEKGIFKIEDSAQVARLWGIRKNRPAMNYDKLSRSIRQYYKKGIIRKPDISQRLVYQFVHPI
To be noted: protein: recombinant; tags: N-terminal GST; dsDNA, one strand shown. In a few lines:
as §1

A further experiment concerns the target T10, ETV7 (Homo sapiens, UniProt Q9Y603 1-341).
T10 sequence: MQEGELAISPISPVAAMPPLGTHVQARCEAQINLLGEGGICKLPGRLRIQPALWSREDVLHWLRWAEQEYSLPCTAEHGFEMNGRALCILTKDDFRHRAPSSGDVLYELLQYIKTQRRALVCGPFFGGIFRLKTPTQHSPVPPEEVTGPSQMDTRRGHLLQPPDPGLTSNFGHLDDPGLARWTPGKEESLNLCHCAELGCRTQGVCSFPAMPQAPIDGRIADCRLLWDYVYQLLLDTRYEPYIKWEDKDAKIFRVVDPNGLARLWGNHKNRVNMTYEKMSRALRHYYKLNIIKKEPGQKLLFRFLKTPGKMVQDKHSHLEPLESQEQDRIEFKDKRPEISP
To be noted: protein: recombinant; tags: N-terminal GST; dsDNA, one strand shown. Summed up: as §1

The target in another experiment is T11, ELF5 (Homo sapiens, UniProt Q9UKW6-2 1-255).
T11 sequence: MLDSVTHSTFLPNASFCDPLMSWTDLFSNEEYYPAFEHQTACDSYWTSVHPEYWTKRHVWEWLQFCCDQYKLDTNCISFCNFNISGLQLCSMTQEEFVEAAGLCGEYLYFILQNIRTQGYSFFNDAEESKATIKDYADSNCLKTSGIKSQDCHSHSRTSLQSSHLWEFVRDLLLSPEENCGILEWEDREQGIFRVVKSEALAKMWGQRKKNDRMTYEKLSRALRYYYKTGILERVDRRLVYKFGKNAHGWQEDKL
The conditions noted are these: protein: recombinant; tags: N-terminal GST; dsDNA, one strand shown. Summed up:
as §1

The target of another experiment is T12, ETV3 (Homo sapiens, UniProt P41162-2 1-143).
T12 sequence: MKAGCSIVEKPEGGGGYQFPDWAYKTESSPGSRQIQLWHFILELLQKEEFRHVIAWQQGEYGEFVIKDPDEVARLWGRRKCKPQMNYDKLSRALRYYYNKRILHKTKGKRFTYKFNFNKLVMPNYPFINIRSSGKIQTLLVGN
To be noted: protein: recombinant; tags: N-terminal GST; dsDNA, one strand shown. Summed up:
as §1

Another experiment deals with ETV6 (Homo sapiens, UniProt P41212 1-452). The conditions noted are these: protein: recombinant; tags: N-terminal GST; dsDNA, one strand shown. Summed up: as §1
ETV6, sequence (P41212 whole entry): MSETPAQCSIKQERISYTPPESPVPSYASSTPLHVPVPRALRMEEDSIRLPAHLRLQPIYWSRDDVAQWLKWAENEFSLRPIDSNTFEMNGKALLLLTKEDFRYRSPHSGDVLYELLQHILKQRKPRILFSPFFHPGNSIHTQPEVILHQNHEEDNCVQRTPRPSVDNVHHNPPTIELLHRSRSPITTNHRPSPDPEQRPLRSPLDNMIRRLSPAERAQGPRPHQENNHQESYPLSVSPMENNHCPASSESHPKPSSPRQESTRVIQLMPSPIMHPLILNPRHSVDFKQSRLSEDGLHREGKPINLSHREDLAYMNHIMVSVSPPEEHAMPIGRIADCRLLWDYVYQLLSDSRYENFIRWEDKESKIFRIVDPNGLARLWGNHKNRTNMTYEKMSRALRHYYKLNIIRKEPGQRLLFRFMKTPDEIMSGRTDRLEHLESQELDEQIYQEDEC

ETV1, sequence (P50549 whole entry): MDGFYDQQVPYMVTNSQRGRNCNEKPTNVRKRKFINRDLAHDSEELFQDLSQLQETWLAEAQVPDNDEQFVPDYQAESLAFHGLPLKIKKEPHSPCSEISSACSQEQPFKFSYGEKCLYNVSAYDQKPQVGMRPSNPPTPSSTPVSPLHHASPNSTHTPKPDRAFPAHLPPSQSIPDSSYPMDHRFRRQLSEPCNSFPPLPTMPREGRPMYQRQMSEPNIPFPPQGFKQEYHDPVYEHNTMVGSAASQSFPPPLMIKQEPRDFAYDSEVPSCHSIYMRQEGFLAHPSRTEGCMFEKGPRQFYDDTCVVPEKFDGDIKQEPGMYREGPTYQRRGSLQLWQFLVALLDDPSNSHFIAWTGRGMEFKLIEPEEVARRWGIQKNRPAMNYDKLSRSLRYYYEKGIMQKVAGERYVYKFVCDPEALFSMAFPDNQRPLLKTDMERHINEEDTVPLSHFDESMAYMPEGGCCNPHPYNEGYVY
HSF1, sequence (Q00613 whole entry): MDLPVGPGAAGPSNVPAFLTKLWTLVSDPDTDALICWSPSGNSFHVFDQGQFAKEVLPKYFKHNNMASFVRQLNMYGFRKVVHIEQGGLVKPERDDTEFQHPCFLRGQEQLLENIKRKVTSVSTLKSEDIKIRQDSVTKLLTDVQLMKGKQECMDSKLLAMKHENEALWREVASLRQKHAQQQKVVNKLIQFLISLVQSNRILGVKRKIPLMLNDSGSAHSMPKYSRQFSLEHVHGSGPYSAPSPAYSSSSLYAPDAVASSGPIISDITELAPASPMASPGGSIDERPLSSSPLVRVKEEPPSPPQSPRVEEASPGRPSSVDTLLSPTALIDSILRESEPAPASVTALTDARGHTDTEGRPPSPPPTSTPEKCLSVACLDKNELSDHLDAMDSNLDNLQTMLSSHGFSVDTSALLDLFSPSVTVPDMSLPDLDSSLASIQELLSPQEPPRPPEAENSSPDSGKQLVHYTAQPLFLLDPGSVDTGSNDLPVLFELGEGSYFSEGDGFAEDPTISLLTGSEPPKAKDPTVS

Consider TTACCT, for which the binding signal in the experiment with FEV is 1.26 fold enrichment (6-mer frequency, TF over GST control); with ETV5 it was 1.35 fold enrichment (6-mer frequency, TF over GST control); with HSF1 it was 1.45 fold enrichment (6-mer frequency, TF over GST control); in the experiment with SPIC it was 1.01 fold enrichment (6-mer frequency, TF over GST control); with ELF4, 1.21 fold enrichment (6-mer frequency, TF over GST control); with ELK4, 1.32 fold enrichment (6-mer frequency, TF over GST control). The binding signal was 1.32 fold enrichment (6-mer frequency, TF over GST control) with ETV2; 1.2 fold enrichment (6-mer frequency, TF over GST control) with ELF3; 2.09 fold enrichment (6-mer frequency, TF over GST control) with CRX; 1.32 fold enrichment (6-mer frequency, TF over GST control) with ETV1; 1.22 fold enrichment (6-mer frequency, TF over GST control) in the experiment with ERF; 1.22 fold enrichment (6-mer frequency, TF over GST control) in the experiment with ETV3L. The binding signal is 1.32 fold enrichment (6-mer frequency, TF over GST control) with ETS2; 1.18 fold enrichment (6-mer frequency, TF over GST control) with SPDEF; 1.36 fold enrichment (6-mer frequency, TF over GST control) with ETV7; 1.28 fold enrichment (6-mer frequency, TF over GST control) in the experiment with ELF5; 1.17 fold enrichment (6-mer frequency, TF over GST control) in the experiment with ETV3; 1.23 fold enrichment (6-mer frequency, TF over GST control) with ETV6.

These data come from publication PMC7862700, “An all-to-all approach to the identification of sequence-specific readers for epigenetic DNA modifications on cytosine”.
